# Assay results as given in ChEMBL document CHEMBL2218924, “A broad activity screen in support of a chemogenomic map for kinase signalling research and drug discovery” (Biochem J, 2013).
# Key:
# [1] = target: T1, Testis-specific serine/threonine-protein kinase 1 (Homo sapiens) (UniProt Q9BXA7); conditions: at 1 µM
# T1 sequence (whole entry): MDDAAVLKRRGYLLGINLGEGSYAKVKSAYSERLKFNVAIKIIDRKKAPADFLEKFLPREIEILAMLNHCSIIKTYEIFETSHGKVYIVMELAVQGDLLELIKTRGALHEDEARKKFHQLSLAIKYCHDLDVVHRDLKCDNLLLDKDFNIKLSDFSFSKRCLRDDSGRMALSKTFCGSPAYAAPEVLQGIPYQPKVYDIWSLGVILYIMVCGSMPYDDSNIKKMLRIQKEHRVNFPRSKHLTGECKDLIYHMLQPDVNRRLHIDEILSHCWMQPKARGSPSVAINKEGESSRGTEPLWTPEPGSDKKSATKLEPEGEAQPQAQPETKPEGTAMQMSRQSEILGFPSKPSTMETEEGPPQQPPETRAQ
# [2] = target: T1, Testis-specific serine/threonine-protein kinase 1 (Homo sapiens); conditions: at 10 µM
# [3] = target: T2, Testis-specific serine/threonine-protein kinase 2 (Homo sapiens) (UniProt Q96PF2); conditions: at 10 µM
# T2 sequence (whole entry): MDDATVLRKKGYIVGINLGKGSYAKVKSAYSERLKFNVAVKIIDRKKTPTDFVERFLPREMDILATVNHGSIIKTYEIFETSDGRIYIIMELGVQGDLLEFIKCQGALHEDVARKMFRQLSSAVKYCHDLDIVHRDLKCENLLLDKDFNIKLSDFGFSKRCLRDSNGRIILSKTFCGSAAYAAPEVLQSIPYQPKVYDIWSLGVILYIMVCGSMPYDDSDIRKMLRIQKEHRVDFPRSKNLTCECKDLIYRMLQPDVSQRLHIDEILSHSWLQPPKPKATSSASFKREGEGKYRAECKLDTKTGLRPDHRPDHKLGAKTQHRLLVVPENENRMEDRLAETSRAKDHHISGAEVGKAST
# [4] = target: T3, Tyrosine-protein kinase Tec (Homo sapiens) (UniProt P42680); conditions: at 1 µM
# T3 sequence (whole entry): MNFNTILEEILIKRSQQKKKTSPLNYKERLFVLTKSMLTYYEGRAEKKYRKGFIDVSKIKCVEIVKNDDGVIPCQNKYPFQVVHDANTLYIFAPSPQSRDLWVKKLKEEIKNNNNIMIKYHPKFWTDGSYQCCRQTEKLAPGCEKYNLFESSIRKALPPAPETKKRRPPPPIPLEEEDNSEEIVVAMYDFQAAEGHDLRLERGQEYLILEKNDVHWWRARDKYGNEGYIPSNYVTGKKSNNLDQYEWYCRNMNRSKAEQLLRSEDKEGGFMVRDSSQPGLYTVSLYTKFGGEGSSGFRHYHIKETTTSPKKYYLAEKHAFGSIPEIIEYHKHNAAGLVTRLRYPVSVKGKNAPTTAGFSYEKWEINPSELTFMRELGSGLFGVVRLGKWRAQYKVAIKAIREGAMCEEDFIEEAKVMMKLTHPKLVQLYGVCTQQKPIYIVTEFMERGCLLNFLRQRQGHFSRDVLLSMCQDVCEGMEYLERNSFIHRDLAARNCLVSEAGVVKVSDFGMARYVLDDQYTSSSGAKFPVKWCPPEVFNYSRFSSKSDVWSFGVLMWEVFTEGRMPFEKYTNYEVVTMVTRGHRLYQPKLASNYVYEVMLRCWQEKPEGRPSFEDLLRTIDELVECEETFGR
# [5] = target: T3, Tyrosine-protein kinase Tec (Homo sapiens); conditions: at 10 µM
# [6] = target: Angiopoietin-1 receptor (Homo sapiens) (UniProt Q02763); conditions: at 1 µM
# [7] = target: Angiopoietin-1 receptor (Homo sapiens) (UniProt Q02763); conditions: at 10 µM
# [8] = target: High affinity nerve growth factor receptor (Homo sapiens) (UniProt P04629); conditions: at 1 µM
# [9] = target: High affinity nerve growth factor receptor (Homo sapiens) (UniProt P04629); conditions: at 10 µM
# [10] = target: BDNF/NT-3 growth factors receptor (Homo sapiens) (UniProt Q16620); conditions: at 1 µM
# BDNF/NT-3 growth factors receptor (Homo sapiens), sequence (Q16620 32-822 limits assumed): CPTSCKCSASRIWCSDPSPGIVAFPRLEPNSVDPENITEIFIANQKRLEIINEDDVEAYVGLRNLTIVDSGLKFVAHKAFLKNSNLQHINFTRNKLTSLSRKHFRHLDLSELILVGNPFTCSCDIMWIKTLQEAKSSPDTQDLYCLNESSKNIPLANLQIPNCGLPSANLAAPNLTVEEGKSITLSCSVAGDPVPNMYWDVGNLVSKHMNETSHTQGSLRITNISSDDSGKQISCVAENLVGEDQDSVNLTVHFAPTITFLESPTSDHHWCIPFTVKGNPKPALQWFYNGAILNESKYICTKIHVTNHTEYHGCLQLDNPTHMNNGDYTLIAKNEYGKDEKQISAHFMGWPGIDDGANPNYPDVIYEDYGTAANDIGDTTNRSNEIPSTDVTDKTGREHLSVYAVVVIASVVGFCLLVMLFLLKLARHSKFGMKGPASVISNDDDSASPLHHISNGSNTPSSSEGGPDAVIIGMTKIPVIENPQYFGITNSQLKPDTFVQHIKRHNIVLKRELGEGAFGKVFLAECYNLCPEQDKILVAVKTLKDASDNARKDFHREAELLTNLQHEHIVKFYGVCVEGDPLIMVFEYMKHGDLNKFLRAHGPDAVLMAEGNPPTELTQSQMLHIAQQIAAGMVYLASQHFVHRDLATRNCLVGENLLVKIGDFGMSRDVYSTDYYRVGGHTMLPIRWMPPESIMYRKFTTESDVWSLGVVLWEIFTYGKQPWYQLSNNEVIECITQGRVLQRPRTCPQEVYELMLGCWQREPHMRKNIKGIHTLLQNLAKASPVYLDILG
# High affinity nerve growth factor receptor (Homo sapiens), sequence (P04629 33-796 limits assumed): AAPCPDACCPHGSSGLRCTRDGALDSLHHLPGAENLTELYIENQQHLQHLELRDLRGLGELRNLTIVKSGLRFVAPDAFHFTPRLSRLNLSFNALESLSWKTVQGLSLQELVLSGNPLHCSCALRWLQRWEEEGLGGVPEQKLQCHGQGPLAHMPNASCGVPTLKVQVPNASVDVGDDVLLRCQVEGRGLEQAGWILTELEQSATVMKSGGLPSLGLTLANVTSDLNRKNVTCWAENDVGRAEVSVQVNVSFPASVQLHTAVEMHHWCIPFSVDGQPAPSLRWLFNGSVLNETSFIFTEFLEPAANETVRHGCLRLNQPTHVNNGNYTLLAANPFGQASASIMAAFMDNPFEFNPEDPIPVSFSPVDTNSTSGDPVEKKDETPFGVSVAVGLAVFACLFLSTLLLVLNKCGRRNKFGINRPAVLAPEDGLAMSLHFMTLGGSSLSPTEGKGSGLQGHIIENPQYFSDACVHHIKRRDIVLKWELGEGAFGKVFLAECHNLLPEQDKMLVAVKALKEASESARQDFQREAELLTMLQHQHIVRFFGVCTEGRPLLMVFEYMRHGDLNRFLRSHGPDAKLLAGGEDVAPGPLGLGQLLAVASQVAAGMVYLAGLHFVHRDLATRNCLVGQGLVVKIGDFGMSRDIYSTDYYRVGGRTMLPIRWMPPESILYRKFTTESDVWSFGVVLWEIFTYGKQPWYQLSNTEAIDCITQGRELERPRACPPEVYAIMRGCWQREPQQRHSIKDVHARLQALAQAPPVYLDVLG
# Angiopoietin-1 receptor (Homo sapiens), sequence (Q02763 whole entry): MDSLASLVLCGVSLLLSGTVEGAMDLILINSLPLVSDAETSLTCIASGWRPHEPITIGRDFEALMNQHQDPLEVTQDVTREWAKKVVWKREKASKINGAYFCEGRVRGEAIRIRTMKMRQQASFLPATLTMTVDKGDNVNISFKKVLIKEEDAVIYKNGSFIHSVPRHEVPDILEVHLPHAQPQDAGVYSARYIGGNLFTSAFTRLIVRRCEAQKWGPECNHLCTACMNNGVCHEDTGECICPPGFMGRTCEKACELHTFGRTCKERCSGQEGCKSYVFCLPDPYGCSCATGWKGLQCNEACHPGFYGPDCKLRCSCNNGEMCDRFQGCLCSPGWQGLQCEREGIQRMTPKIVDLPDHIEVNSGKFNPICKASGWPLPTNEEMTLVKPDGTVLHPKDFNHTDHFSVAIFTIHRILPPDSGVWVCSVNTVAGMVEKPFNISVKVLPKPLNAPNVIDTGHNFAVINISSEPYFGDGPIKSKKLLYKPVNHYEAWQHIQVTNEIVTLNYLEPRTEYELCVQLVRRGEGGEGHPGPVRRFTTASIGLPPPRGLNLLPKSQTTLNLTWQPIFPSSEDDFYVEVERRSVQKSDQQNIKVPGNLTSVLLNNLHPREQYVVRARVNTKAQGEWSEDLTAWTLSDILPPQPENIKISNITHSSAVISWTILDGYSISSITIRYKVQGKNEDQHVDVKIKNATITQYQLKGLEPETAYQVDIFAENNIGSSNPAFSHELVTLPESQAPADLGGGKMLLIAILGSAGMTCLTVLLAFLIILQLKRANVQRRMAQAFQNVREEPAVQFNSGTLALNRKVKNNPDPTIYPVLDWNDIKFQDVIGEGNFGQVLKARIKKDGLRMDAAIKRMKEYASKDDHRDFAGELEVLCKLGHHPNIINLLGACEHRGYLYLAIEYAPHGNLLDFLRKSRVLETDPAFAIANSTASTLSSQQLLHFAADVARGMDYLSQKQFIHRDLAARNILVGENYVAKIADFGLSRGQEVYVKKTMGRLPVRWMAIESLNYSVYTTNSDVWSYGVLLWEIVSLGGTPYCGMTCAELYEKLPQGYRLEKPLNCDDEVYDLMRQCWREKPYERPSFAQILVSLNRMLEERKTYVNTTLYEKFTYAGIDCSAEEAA
Structure (SMILES),residual activity [1],residual activity [2],residual activity [3],residual activity [4],residual activity [5],residual activity [6],residual activity [7],residual activity [8],residual activity [9],residual activity [10]
NC(=O)c1ccc2[nH]c(-c3ccc(Oc4ccc(Cl)cc4)cc3)nc2c1,101%,80%,95%,106%,92%,109%,131%,78%,54%,103%
COc1cc2ncc(-c3ccccc3)nc2cc1OC,,92%,84%,96%,63%,,80%,39%,-1%,54%
c1ccc2c(-c3ccncc3)c[nH]c2c1,94%,89%,95%,103%,85%,77%,88%,91%,55%,134%
O=c1cc(-c2cccc3c2Sc2ccccc2S3)oc(N2CCOCC2)c1,92%,98%,90%,94%,75%,101%,61%,114%,95%,75%
N#CC(C#N)=C(N)/C(C#N)=C/c1ccc(O)cc1,98%,96%,,90%,88%,84%,74%,121%,119%,99%
Cn1cnc2cc3c(Nc4cccc(Br)c4)ncnc3cc21,99%,96%,106%,82%,73%,74%,34%,87%,82%,107%
Nc1ccc2ncnc(NCCc3ccc(Oc4ccccc4)cc3)c2c1,89%,58%,98%,84%,30%,114%,66%,89%,56%,82%
O=C1Nc2ccc(Br)cc2/C1=C\c1cc2c([nH]1)CCCC2,,,,105%,,110%,,19%,20%,48%
O=C(Nc1cccc(Nc2nccc(Nc3cccc(C(F)(F)F)c3)n2)c1)C1CC1,94%,64%,78%,78%,9%,136%,70%,18%,1%,44%
O=C1c2ccccc2-[n+]2ccc3c([nH]c4ccccc43)c21,90%,89%,86%,77%,74%,90%,78%,83%,47%,89%
O=C1NC(=O)/C(=C/c2ccc3c(c2)OC(F)(F)O3)S1,99%,91%,97%,83%,80%,94%,85%,86%,60%,44%
COc1cc2ncnc(Nc3ccc(NC(=O)c4ccccc4)cc3)c2cc1OC,109%,92%,96%,97%,82%,,65%,73%,20%,54%
CO[C@@H]1[C@H](N(C)C(=O)c2ccccc2)C[C@H]2O[C@]1(C)n1c3ccccc3c3c4c(c5c6ccccc6n2c5c31)C(=O)NC4,15%,6%,30%,85%,40%,133%,73%,0%,-1%,23%
COc1cc2ncnc(Nc3ccc(Oc4ccccc4)cc3)c2cc1OC,95%,93%,111%,40%,10%,,,135%,82%,102%
c1ccc(-c2n[nH]c3c2oc2ccccc23)cc1,,82%,96%,,76%,83%,58%,32%,2%,45%
CC(=O)c1ccc(N2CCOCC2)cc1O,98%,94%,104%,104%,91%,79%,83%,,,84%
CCN(CC)C(=O)c1ccc(Nc2nc(OCC3CCCCC3)c3nc[nH]c3n2)cc1,14%,2%,14%,24%,2%,,8%,8%,0%,36%
O=C1NC(=O)/C(=C\c2ccc3nccnc3c2)S1,92%,58%,86%,98%,79%,75%,83%,127%,96%,126%
N#Cc1cnc2cnc(NCc3cccnc3)cc2c1Nc1ccc(F)c(Cl)c1,0%,-1%,14%,90%,65%,,,101%,88%,3%
CN(C)CCCn1cc(C2=C(c3c[nH]c4ccccc34)C(=O)NC2=O)c2ccccc21,86%,37%,,113%,65%,120%,60%,48%,13%,36%
O=C1NC(=O)c2cc(Nc3ccc(F)cc3)c(Nc3ccc(F)cc3)cc21,94%,81%,61%,87%,60%,70%,44%,84%,56%,100%
CCOc1cc2ncnc(Nc3cccc(Br)c3)c2cc1OCC,99%,83%,67%,74%,38%,48%,46%,87%,43%,116%
O=Nc1c(-c2c(O)[nH]c3ccccc23)[nH]c2ccccc12,78%,53%,78%,64%,22%,103%,41%,0%,0%,0%
C[C@@H](N)[C@H]1CC[C@H](C(=O)Nc2ccncc2)CC1,97%,90%,99%,83%,98%,84%,78%,112%,105%,106%
O=C1Nc2ccccc2/C1=C1/Nc2ccccc2/C1=N\OCCC(O)CO (stereo not drawn),75%,69%,,47%,8%,,,-1%,0%,-2%
COc1ccc(CNc2nc(N(CCO)CCO)nc3c2ncn3C(C)C)cc1,86%,70%,87%,103%,79%,101%,80%,75%,56%,72%
COc1ccc(C(=O)Nc2sc3c(c2C(N)=O)CCCC3)cc1OC,94%,75%,85%,89%,86%,79%,59%,58%,76%,70%
O=[N+]([O-])c1ccc(-c2nc(-c3ccc(F)cc3)c(-c3ccncc3)[nH]2)cc1,97%,85%,94%,98%,70%,98%,86%,96%,90%,98%
N#C/C(=C(\N)Sc1ccc(N)cc1)c1ccccc1C(F)(F)F,99%,82%,67%,93%,63%,111%,87%,90%,85%,78%
